# Values joined by “and” are separate entries in the source; they are usually repeats but may differ in a detail not shown here. Equal values may be shown once. Inconclusive results are not listed. A call without a number means that no potency is given here. Active and inactive are the calls of the source. Unless noted, calls follow the shape of the dose curve; as a rule, active = well fitted curve in the direction sought with a large enough effect; inconclusive = small, poorly fitted or top-dose-only effect, or another doubt; inactive = no such curve, though single readings can be large; an effect the other way counts as inactive or inconclusive.
# What was measured:
# [1] = Cell Viability - BJ (AID 421; calls by dose curve;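 also: potency is read from the fitted curve at half-maximal effect; cells exposed to compound for 40 hours at 37 °C before readout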); settings: BJ fibroblast viability, qHTS
# In short: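 Cytotoxicity as drop in intracellular ATP (CellTiter-Glo, 20 min RT) after 40 hr compound exposure of BJ fibroblasts at 37 °C. Titrations scaled between DMSO and 100 uM tamoxifen, Hill-fitted for AC50.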
# [2] = Cell Viability - HepG2 (AID 433; calls by dose curve;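 also: potency is read from the fitted curve at half-maximal effect; potency for ATP loss meaning cytotoxicity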); settings: qHTS
# In short: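 HepG2 cells, 1500 per well, treated 40 hr at 37 °C in complete medium; viability from intracellular ATP by CellTiter-Glo luminescence. Normalized to DMSO and 100 uM tamoxifen; AC50 from Hill fit of qHTS concentration-response.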
# [3] = Cell Viability - HUV-EC-C (AID 542); settings: HUV-EC-C endothelial cell viability, qHTS; series mostly up to 92.2 µM; also: nearly all actives have a fitted effect of over 35% in size
# In short: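 Cells were seeded at 1000 per well and incubated 5 hr at 37 °C before compound addition. After 40 hr at 37 °C, CellTiter-Glo reagent was added for 20 min and luminescence read. AC50 values came from Hill-equation modelling.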
# [4] = Cell Viability - Renal Proximal Tubule (AID 545); settings: renal proximal tubule cells viability, primary cells of rat origin; activity change, negative = cytotoxicity: at 91.7 µM (top of the series); also: nearly all actives have a fitted effect of over 40% in size
# In short: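 Rat renal proximal tubule primary cells, 1000/well, exposed to compounds for 40 hr at 37 °C in complete medium; cellular ATP read by CellTiter-Glo luminescence. AC50 from concentration-response fitted with standard Hill equation.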
# [5] = Cell Viability - Mesenchymal (AID 546); settings: mesenchymal cells viability, qHTS; activity change, negative = cytotoxicity: at 91.7 µM (top of the series);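 also: cells exposed to compound for 40 hours before reading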
# In short: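 In this qHTS cytotoxicity format, glomerulus-derived human mesenchymal kidney cells received compound for 40 hr, then luciferase-based ATP quantitation. Concentration-response data were fitted with the Hill equation.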
# [6] = MultiTox-Fluor Cytotoxicity Assay - LYMP1-003 - Dead Cells (AID 961); settings: LYMP1-003 lymphoblastoid cells, dead-cell protease fluorescence; series mostly up to 92.2 µM; also: nearly all actives have a fitted effect of over 70% in size
# In short: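 Dead-cell protease release, detected as bis-AAF-R110 fluorescence at 485/520 nm, was measured in LYMP1-003 cells after 16 h compound treatment at 37 C. AC50 values came from Hill-modeled qHTS curves normalized to DMSO (0%) and 15 uM tetraoctylammonium bromide (100%).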
# [7] = Cell Viability - LYMP2-003 (AID 965); settings: LYMP2-003 lymphoblastoid cell viability; series mostly up to 92.2 µM;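 also: cells exposed to compounds for 24 h before reading; nearly all actives have a fitted effect of over 50% in size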
# In short: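 Human lymphoblastoid LYMP2-003 cells, 2500/well, exposed to compounds for 24 h at 37 C in complete medium. Viability read as intracellular ATP by CellTiter-Glo luminescence; AC50 from Hill-equation fits of qHTS concentration-response data.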
# [8] = Cell Viability - LYMP2-011 (AID 969); settings: LYMP2-011 lymphoblastoid cells viability; series mostly up to 92.2 µM; also: nearly all actives have a fitted effect of over 60% in size
# In short: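 In this qHTS cytotoxicity format, compounds are tested across concentrations on human lymphoblastoid cells in complete medium for 24 hours at 37 C. Viability is taken as cellular ATP measured by luciferase luminescence.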
# [9] = Cell Viability - LYMP2-013 (AID 970); settings: LYMP2-013 lymphoblastoid cells viability; series mostly up to 92.2 µM; also: nearly all actives have a fitted effect of over 55% in size
# In short: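 Cytotoxicity is scored as a concentration-dependent drop in intracellular ATP in human lymphoblastoid cells after 24 hr compound exposure at 37 C. ATP is quantified by luciferase luminescence, and AC50 values come from Hill-equation modeling.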
# [10] = Cell Viability - LYMP2-023 (AID 975); settings: LYMP2-023 lymphoblastoid cell viability; series mostly up to 92.2 µM; also: nearly all actives have a fitted effect of over 55% in size
# In short: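 Steps: seed 2500 human lymphoblastoid cells per well, incubate 5 hr at 37 C, add compound for 24 hr at 37 C, add CellTiter-Glo, hold 30 min at room temperature, read luminescence. AC50 derived by Hill modelling.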
# [11] = Cell Viability - LYMP2-025 (AID 976); settings: LYMP2-025 lymphoblastoid cell viability; series mostly up to 92.2 µM
# In short: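 Acute cytotoxicity is scored as a concentration-dependent fall in intracellular ATP, measured by luciferase luminescence, in human lymphoblastoid LYMP2-025 cells exposed to compound for 24 hours at 37 C. AC50 values come from standard Hill fits.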
# [12] = Cell Viability - LYMP2-002 (AID 977); settings: LYMP2-002 lymphoblastoid cell viability, qHTS; series mostly up to 92.2 µM;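 also: compound exposure lasted 24 h at 37 °C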
# In short: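 In this qHTS viability screen, 2500 human lymphoblastoid cells per well receive compound for 24 hr at 37 C, and luciferase-based ATP luminescence gives the viability signal. Tetraoctylammonium bromide serves as positive control.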
# [13] = Cell Viability - LYMP2-008 (AID 980); settings: LYMP2-008 lymphoblastoid cell viability, qHTS; series mostly up to 92.2 µM; also: nearly all actives have a fitted effect of over 60% in size
# In short: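 Cells seeded at 2500/well and rested 5 hr at 37 C; compounds added over a concentration range and incubated 24 hr at 37 C; CellTiter-Glo added, 30 min at room temperature; luminescence read and AC50 fitted with Hill model.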
# [14] = Cell Viability - LYMP2-014 (AID 983); settings: LYMP2-014 lymphoblastoid cells, viability qHTS; series mostly up to 92.2 µM; also: nearly all actives have a fitted effect of over 50% in size
# In short: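 Cells are plated at 2500/well and left 5 hr at 37 C. Compounds are added across a concentration range and incubated 24 hr at 37 C in complete medium. CellTiter-Glo is added, and luminescence is read after 30 min at room temperature.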
# [15] = Cell Viability - LYMP2-016 (AID 984); settings: LYMP2-016 lymphoblastoid cell viability, qHTS; series mostly up to 92.2 µM; also: nearly all actives have a fitted effect of over 55% in size
# In short: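 Human lymphoblastoid LYMP2-016 cells, 2500 per well, treated with compounds for 24 h at 37 C. Viability read as intracellular ATP by CellTiter-Glo luminescence after 30 min at room temperature; AC50 from Hill fits of concentration-response.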
# [16] = Cell Viability - LYMP2-026 (AID 989); settings: LYMP2-026 lymphoblastoid cell viability, qHTS; series mostly up to 92.2 µM; also: nearly all actives have a fitted effect of over 50% in size
# In short: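 Cells are seeded at 2500 per well and held 5 hr at 37 C. Compounds are added in concentration series for 24 hr, then CellTiter-Glo reagent is applied and luminescence read.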
# [17] = Cell Viability - LYMP1-002 - Assay at 40 hr (AID 994); settings: LYMP1-002 lymphoblastoid cell viability; series mostly up to 92.2 µM; also: nearly all actives have a fitted effect of over 60% in size
# In short: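 Cells are plated at 2500 per well and rested 5 hr at 37 C. Compounds are added and incubated 40 hr at 37 C. CellTiter-Glo reagent is added for 30 min at room temperature before luminescence is read.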
# [18] = qHTS assay for small molecule antagonists of retinoid X receptor alpha signaling (AID 588546; active = well fitted inhibition curve with a large enough effect in the signal ratio, with a control signal flat, not every such curve was filed as active; the % refers to the signal ratio;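 also: cells stimulated with 9-cis-retinoic acid as agonist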); settings: HEK293T RXRa-UAS-bla, beta-lactamase ratio, antagonist mode; measured here: W530 green channel, cytotoxicity proxy
# In short: (§1)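 Beta-lactamase reporter inhibition, read as CCF4 fluorescence ratio (ex 405, em 460/530 nm) after 2 h at RT. HEK293T UAS-bla cells, 2500/well, were stimulated with 9-cis-RA at 500 or 100 nM final alongside test compound for 18 h at 37 C.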
# [19] = target: Retinoic acid receptor RXR-alpha (Homo sapiens) (UniProt P19793); assay: as above; settings: HEK293T RXRa-UAS-bla, beta-lactamase ratio, antagonist mode
# In short: as §1
# [20] = qHTS assay for environmental chemicals that activate the Aryl hydrocarbon Receptor (AhR) signaling pathway (AID 651777); settings: 1A2-DRE human hepatoma cells, luciferase, 24 h; activation: stronger effect = higher value; also: nearly all actives have a fitted effect of over 15% in size
# In short: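 Quantitative HTS in stably transfected human liver-derived cells whose luciferase gene sits downstream of the CYP1A2 promoter and dioxin response element. After 24 hr exposure at 37 C, One-Glo luminescence was measured.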
# Retinoic acid receptor RXR-alpha (Homo sapiens), sequence (P19793 whole entry, looked up): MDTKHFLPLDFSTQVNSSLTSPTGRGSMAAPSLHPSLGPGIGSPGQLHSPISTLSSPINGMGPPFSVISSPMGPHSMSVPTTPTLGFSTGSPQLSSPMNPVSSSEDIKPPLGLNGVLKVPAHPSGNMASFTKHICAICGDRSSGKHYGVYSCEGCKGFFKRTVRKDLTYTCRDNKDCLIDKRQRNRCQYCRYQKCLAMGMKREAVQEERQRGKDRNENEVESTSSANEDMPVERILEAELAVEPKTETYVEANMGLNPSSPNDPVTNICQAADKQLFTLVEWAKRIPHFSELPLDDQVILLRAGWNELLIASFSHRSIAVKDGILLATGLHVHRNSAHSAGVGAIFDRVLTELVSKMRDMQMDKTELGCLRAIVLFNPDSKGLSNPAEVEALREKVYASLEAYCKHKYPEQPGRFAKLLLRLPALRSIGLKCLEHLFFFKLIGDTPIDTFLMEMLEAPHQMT
Structure (SMILES),Potency [1],Potency [2],Potency [3],Potency [4],Potency [5],Potency [6],Potency [7],Potency [8],Potency [9],Potency [10],Potency [11],Potency [12],Potency [13],Potency [14],Potency [15],Potency [16],Potency [17],max response [18],max response [19],activation [20]
O=[N+]([O-])c1ccccc1Nc1ccccc1,> 92 µM (inactive),> 92 µM (inactive),inactive,inactive,inactive,inactive,inactive,inactive,inactive,inactive,inactive,inactive,inactive,inactive,inactive,inactive,inactive,-9.17%,0.845% (inactive),1.93% (inactive)
Cc1cc(=O)oc2cc(O)cc(O)c12,> 92 µM (inactive),> 92 µM (inactive),inactive,inactive,inactive,inactive,inactive,inactive,inactive,inactive,inactive,inactive,inactive,inactive,inactive,inactive,inactive,,,8.78% (inactive)
c1ccc2ncccc2c1,> 92 µM (inactive),> 92 µM (inactive),inactive,inactive,inactive,inactive,inactive,inactive,inactive,inactive,inactive,inactive,inactive,inactive,inactive,inactive,inactive,-0.528%,0.834% (inactive),-0.0283% (inactive)
COc1ccc([N+](=O)[O-])cc1N,> 92 µM (inactive),> 92 µM (inactive),inactive,inactive,inactive,inactive,inactive,inactive,inactive,inactive,inactive,inactive,inactive,inactive,inactive,inactive,inactive,0.433% and 4.58%,4.59% (inactive) and -0.147% (inactive),1.04% (inactive) and 4.76% (inactive)
COc1ccc(C(=O)Nc2ccccc2)cc1[N+](=O)[O-],> 92 µM (inactive),> 92 µM (inactive),inactive,inactive,inactive,inactive,inactive,inactive,inactive,inactive,inactive,inactive,inactive,inactive,inactive,inactive,inactive,-10.5%,-8.72% (inactive),
OC1CCCCC1,> 92 µM (inactive),> 92 µM (inactive),inactive,inactive,inactive,inactive,inactive,inactive,inactive,inactive,inactive,inactive,inactive,inactive,inactive,inactive,inactive,10.1%,-3.43% (inactive),-0.284% (inactive)

# Source: PubChem BioAssay (NCATS)
